For the first experiment, the target named is MAN1C1. Briefly: pooled miR-30 sensor sort-seq; sequence = guide strand. As to conditions: shRNA.
As to TTATTCGGAACACCTCTTCTCC, the sensor-assay potency score (higher = more potent) was -0.384.
In the case of TTGAGAACAGTCTCAAATCCTG, the sensor-assay potency score (higher = more potent) was -0.222.
On the same count and under the same terms, then TTCGATCTTCCTGAGGACCTTG, with 0.041.
Still for that read-out and setting: then TAACGCTTATAGCTCTGCCAAG, with -1.49.
As for TATGACTCGTGACACGTCTTGG, the sensor-assay potency score (higher = more potent) was -0.605.
As for TTCGGAACACCTCTTCTCCTGT, the sensor-assay potency score (higher = more potent) is -0.298.
AATTGTGACAAAACTAAACTGT yielded a sensor-assay potency score (higher = more potent) of 0.356.
As to TTGTGTGTGTGCAAACACTGGG, the sensor-assay potency score (higher = more potent) is 0.0469.
In the case of TTTGTGTGTGTGCAAACACTGG, the sensor-assay potency score (higher = more potent) is -1.13.
Still for that read-out and setting: the value for TTAGCCTCCATATCTGTCTTGC was -0.298; that for TTGAACATAGGGTCAGTGTTGG was -0.0716.

Another experiment addresses MANEAL. The experiment is described as above. The following applies: shRNA.
In the case of ATGAACATGAGGTTGTTGGCAT, the sensor-assay potency score (higher = more potent) was found to be 0.179.
TACCACGAGTAGTAGAAGGCGT: the sensor-assay potency score (higher = more potent) is -0.339.
For TAGTACTTGCCATTGACCCTGT, the sensor-assay potency score (higher = more potent) was -0.0343.
With ATGCTGGTGTCTATGTAGCCAG, the sensor-assay potency score (higher = more potent) was -1.86.
TTGATGAAGTGCTCCGCCCAGC: the sensor-assay potency score (higher = more potent) was -0.595.
The same measure, in the same setting: the value for TTTGATGAAGTGCTCCGCCCAG was -0.378.
In the case of TAGCTGGCCGAGATCTTGGGGT, the sensor-assay potency score (higher = more potent) was -1.02.
As for AAGTTCTTCACAGCTTTCCAGT, the sensor-assay potency score (higher = more potent) was -0.845.
In the case of TTGTGGTTGTTCCAGGGCCGAA, the sensor-assay potency score (higher = more potent) is -1.8.
As for ATAGTACTTGCCATTGACCCTG, the sensor-assay potency score (higher = more potent) is -0.405.
As to TAGAAGGCGTGCAGGTCCGAGT, the sensor-assay potency score (higher = more potent) is -1.05.
TTCTCTTTGATGAAGTGCTCCG: the sensor-assay potency score (higher = more potent) was -0.00624.

The target of the next experiment is MAP4K4. The experiment is described as above. The following applies: shRNA.
As for TTGCCTTTTATATTCTTCCTGC, the sensor-assay potency score (higher = more potent) was -0.0293.
Take TTGACCACTGAGCCTTTCCGGG: the sensor-assay potency score (higher = more potent) was -1.11.
For the sequence TTTGATGCTACACTGGATCATA, the sensor-assay potency score (higher = more potent) is -0.597.
Consider TAGAACTACATCCTTGGTGATC, for which the sensor-assay potency score (higher = more potent) is -1.1.
On to TTCTCTTTCAACTCTCCTCTTT, for which the sensor-assay potency score (higher = more potent) was -0.401.
As to TTCTTGTTCTCTCCTTCGCTGT, the sensor-assay potency score (higher = more potent) is -0.84.
In turn, TAGATCACTTTCAACCTCTGGC came in with a sensor-assay potency score (higher = more potent) of 0.492.
Take TACATCATCATGGACAATCATG: the sensor-assay potency score (higher = more potent) was -1.13.
On to TAGACTTGTCCATAGGTGCCAT, for which the sensor-assay potency score (higher = more potent) is -0.0714.
Turning to TTATAGACTTGTCCATAGGTGC, the sensor-assay potency score (higher = more potent) is -0.62.
For the sequence TTGTATTTACGAATCTCCGGGG, the sensor-assay potency score (higher = more potent) was -0.365.
TTTGTTGAAATCGTCTTCGGTT showed a sensor-assay potency score (higher = more potent) of 0.0416.

A further experiment concerns the target MAPK4. The experiment is described as above. As to conditions: shRNA.
Regarding TGAACTTGAACAGCTCACCCTG, the sensor-assay potency score (higher = more potent) was -0.313.
In turn, TTCTTCACAGCGACCTTCCGGC had a sensor-assay potency score (higher = more potent) of 0.22.
As for TACCACTTTGTTACCAACCCTT, the sensor-assay potency score (higher = more potent) was -0.102.
Take TTAGTAGTTATAACAATTCCTC: the sensor-assay potency score (higher = more potent) was -0.514.
Sequence TAATGCTGATCAACGATCCTTG returned a sensor-assay potency score (higher = more potent) of 0.275.

Source of the values: the OligoGym collection.
Also: reference of the scale not given here.
